# From PubChem
# MARV entry inh – blocks Marburg virus binding to or entry into cells; Marburg virus pseudotyped entry inhibition, cell reporter; Potency, µM (series often up to 37.8 µM), for inactives: at the top dose activity change, negative = inhibition, hits mostly inhibitors; 300,000 compounds, 1.8% hits; calls by dose curve; tested in HEK293 cells; also: potency is read from the fitted curve at half-maximal effect; % is scaled to controls: 0 for no effect and ±100 for the full control effect
# HCV inhibitor – blocks hepatitis C virus | Huh7.5.1 HCVcc-Cre infection, luciferase reporter, 44 h | Potency, µM (titrated, usually from 41.8 µM), for the others: top-dose activity change, negative = inhibition, most hits filed as inhibitors | 340,000 compounds, 3.4% hits; active = well fitted inhibition curve with a large enough effect; inconclusive = small, poorly fitted or top-dose-only effect, or another doubt; inactive = no such curve, though single readings can be large or run the other way; also: potency is read from the fitted curve at half-maximal effect; % is scaled to controls: 0 for no effect and ±100 for the full control effect
#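 Cells seeded at 1,000/well and cultured 4 h, then compounds added followed by HCVcc-Cre virus (~0.5 moi). After 44 h further culture, luciferase substrate was added, plates held 15 min at room temperature, and luminescence read for 15 sec.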
# FMDV inh – foot and mouth disease virus antiviral activity | FMDV antiviral cell-based qHTS | Potency, µM (doses to about 57.9 µM), without a hit: at the highest dose activity change, negative = inhibition, usual class: inhibitors | 410,000 compounds, 1.2% hits | AID 1159524; calls by dose curve; tested in HEK293T cells; also: read-out not given here; potency is read from the fitted curve at half-maximal effect; % is scaled to controls: 0 for no effect and ±100 for the full control effect; nearly all actives have a fitted effect of over 45% in size
# LASV entry inh – inhibitors of Lassa virus binding or cell entry | 300,000 compounds, 1.2% hits | Potency, µM (top dose mostly 37.9 µM), without a hit: at the highest dose activity change, negative = inhibition, most hits filed as inhibitors | Lassa virus pseudotype entry inhibition, cell reporter | AID 540256; calls by dose curve; tested in HEK293 cells; also: potency is read from the fitted curve at half-maximal effect; % is scaled to controls: 0 for no effect and ±100 for the full control effect; nearly all actives have a fitted effect of over 50% in size
# CHX counter – affects cycloheximide protein synthesis inhibition readout, counter-screen. 300,000 compounds, 12% hits. max response, %. cell reporter, cycloheximide protein synthesis inhibition counterscreen; in the data active = max response mostly above about 13%, no sharp cut-off; inactive = mostly below about 14%; also: read at 38.3 µM for the half of the compounds with a filed dose; 0% is about no effect
# Shiga inhibitor – Shiga toxin inhibition; Vero cells, Shiga toxin protein synthesis inhibition reporter; inhibition, % at 38.7 µM; 290,000 compounds, 9.2% hits; in the data active = inhibition mostly above about 28%, no sharp cut-off; inactive = mostly below about 43%; also: 0% is about no effect
# * = called active by the depositor; u = inconclusive; x = not tested or not shown; [ ] = remark or other dose. Rows were chosen to be rich in hits. Some 13% of all compounds tested hit in one or more screens of this group.
SMILES,MARV entry inh,HCV inhibitor,FMDV inh,LASV entry inh,CHX counter,Shiga inhibitor
Cc1ccc(NC(=O)CN(Cc2ccco2)Cc2ccccc2O)cc1C,u,u,5.9%,u,26.1*,59.0*
c1ccc(CSc2nnc(SCc3ccccn3)s2)nc1,u,-6.1%,39.9%,u,30.4*,59.1*
O=[N+]([O-])c1ccc(C2=Nc3cc(Cl)ccc3OC2)cc1,10.5%[46.1 µM],4.6%,19.3%,2.5%[46.1 µM],12.1,62.1*
Cc1onc(-c2c(F)cccc2Cl)c1C(=O)NCc1cccs1,-4.1%,9.2%,1.6%,-1.9%,-1.6,14.6
COc1cc(NC(=O)C23CC4CC(C2)CC(n2cnc([N+](=O)[O-])n2)(C4)C3)cc(OC)c1,2.51µM*,-6.7%,-14.8%,-11.1%,-2.4,-5.1
COc1cccc(OCc2cc(C(=O)N(C)C3CCCCC3)no2)c1,x,x,51.8%,x,x,x
COc1ccc(-c2n[nH]c(=S)n2-c2ccc3c(c2)OCCO3)cc1,5.0%,1.7%,10.5%,-0.9%,10.9,15.9
Cc1sc2ncnc(NCc3ccco3)c2c1C,-26.6%,u,u,-11.1%,-3.5,6.2
CC(C)CC(N)c1csc(NC(=O)Nc2ccccc2C(C)C)n1 (centres undefined),x,x,-12.9%,x,x,x
CCOc1ccc(NC(=O)C2CCCN(c3c(CC)c(C)nc4ncnn34)C2)cc1 (centres undefined),-21.0%[46.1 µM],12.6µM*,u,x,8.9,29.0
C/C(=N\Nc1ccc(S(=O)(=O)Nc2ccccc2)cc1[N+](=O)[O-])c1ccncc1,x,x,x,x,-3.3,-4.0
CCOC(=O)Cc1cnc(NC(=O)CSc2nc(C)cc(C)n2)s1,-0.4%[46.1 µM],-14.6%,u,x,2.3,-7.9
CC(C)N(Cc1ccccc1)C(=O)COC(=O)C1CCCCC1,u,0.7%,-6.1%,2.4%,x,x
C=C(C)COc1ccc(-c2[nH]ncc2Oc2ccc(OC)cc2)c(O)c1,x,u,23.3%,x,22.0*,29.5
CCC(C)(C)c1nnc(NC(=O)C2CCN(C(=O)c3ccco3)CC2)s1,u,4.5%,-23.1%,-1.9%[46.1 µM],-2.1,12.6
Nc1ncnc2c1[nH]c(=O)n2C1OC(CO)C(O)C1O (centres undefined),x,x,-2.7%,x,x,x
Fc1cccc(CN2CCN3CCCC3C2C2CCCCC2)c1 (centres undefined),u,u,u,-2.4%,-3.0,-10.0
Cc1ccc(-c2cc3ncc4c(n3n2)-c2cc(F)ccc2OC4)cc1,u,x,53.5%,-11.6%[46.1 µM],x,x
COc1ccc(-c2ccc(S(=O)(=O)n3nc(OC(=O)c4cccs4)cc3N)cc2)cc1,x,-9.9%,23.7%,x,1.6,-16.4
O=C(Nc1nccs1)c1cccc(NC(=O)C(F)(F)F)c1,x,-1.3%,31.2%,x,17.9*,73.5*
CCC(Sc1nnc(C)n2c1cc1occc12)C(=O)Nc1ccccc1OC (centres undefined),x,x,0.0%,9.2%[46.1 µM],x,x
Cc1cccc(NC(=O)CSc2nnc(N)s2)c1,x,x,-2.9%,-0.8%[46.1 µM],x,x
CC[n+]1c(/C=C/N(C)c2ccccc2)sc2ccc(Cl)cc21,2.91µM*,u,x,u,-1.8,1.7
COc1ccc(/C=N/n2c(N)nc(-c3ccccc3)c2-c2ccccc2)cc1,u,u,u,u,30.6*,86.3*
CCOc1ccc(C(=O)COC(=O)CC)cc1,0.0%[46.1 µM],7.2%,11.2%,-15.9%,22.6*,41.7*
SMILES,MARV entry inh,HCV inhibitor,FMDV inh,LASV entry inh,CHX counter,Shiga inhibitor
CS(=O)(=O)c1nc(-c2ccc(Br)cc2)cc(-c2ccccc2)c1C#N,u,u,u,5.8µM*,1.1,-10.6
CCOC(=O)C1=C(N)OC2=C(C(=O)CCC2)C1c1sccc1C (centres undefined),17.7%,9.5%,-21.7%,7.4%,1.2,16.6
COc1cccc(COC(=O)c2ccc(-c3nnn(Cc4ccccc4)n3)cc2)c1,12.7%[46.1 µM],x,3.3%,-9.6%[46.1 µM],x,x
CCOc1ccc(C(=O)N2CCN(Cc3ccccc3)CC2)cc1,11.0%,-5.2%,x,-15.5%,16.7,7.9
O=C(O)c1ccc(N/N=C/c2ccc(F)c(F)c2)cc1,7.08µM*,30.4%,14.1µM*,6.31µM*,15.4*,35.0
CC(C)C(=O)Nc1nc(-c2ccc3c(c2)CCN3C(=O)C2CC2)cs1,20.2%[46.1 µM],u,-38.3%,x,23.7,59.0*
Cn1nc(C(=O)Nc2cccc(S(=O)(=O)N3CCCCC3)c2)c2ccccc2c1=O,6.31µM*,u,-15.7%,-22.0%,x,x
Cc1cc(C(=O)CSc2ncccn2)c(C)n1-c1cccc(F)c1,u,13.1%,16.7%,u,86.3*,100.3*
Cc1nn(-c2ccccc2)cc1/C=N/NC(=O)c1cccs1,x,-9.0%,0.0%,x,44.3*,102.3*
CCCCc1nc2cc(C(=O)NC3CCOC(C)(C)C3)ccc2o1 (centres undefined),x,-3.6%,-7.3%,x,9.0,-1.4
Cc1ccc(NC(=O)Cn2cccc2)cc1C,-24.1%,-28.5%,-9.1%,0.8%,15.1*,33.1
NC(=O)c1ccsc1NC(=O)COC(=O)Cc1cccc2ccccc12,7.08µM*,u,31.6µM*,-28.2%,-1.6,-4.5
C=CCN(C(=O)CCc1ccccc1OC)c1nc(-c2ccc(S(C)(=O)=O)cc2)cs1,u,u,8.1%,u,39.0*,62.8*
S=C(NCCc1ccccc1)N/N=C/c1ccc(Cl)cc1,2.3%[46.1 µM],21.6%,1.6%,-16.6%,11.1,14.5
Cc1nnc(N2CCCC(C(=O)Nc3cc(F)ccc3F)C2)c2nn(-c3ccccc3)c(C)c12 (centres undefined),x,11.2µM*,-10.3%,-20.1%[46.1 µM],1.1,-3.0
CC(C)(C)C(=O)Nc1nnc(SCc2ccc(F)cc2)s1,0.2%,-12.3%,3.6%,4.1%,21.6*,42.0
O=C(NC1CCCc2c1cnn2-c1cc(F)cc(F)c1)c1ccc[n+]([O-])c1 (centres undefined),12.6%,11.1%,-14.7%,2.1%,-1.9,-7.7
CCOc1ccc(NC(=O)C2CCN(C(=O)NC3CCCCC3)CC2)cc1,u,9.4%,-6.6%,-12.6%,0.5,-2.9
O=C1c2ccccc2S(=O)(=O)N1CCOc1ccccc1,u,18.7%,38.9%,u,34.9*,55.8
CCOC(=O)c1ccc(NC(=O)COc2ccc(S(=O)(=O)NC(C)CC)cc2)cc1 (centres undefined),-18.2%,u,-6.2%,-19.3%,4.6,-9.6
COc1ccc(-c2cc(C(=O)N3CC4(C)CC3CC(C)(C)C4)no2)cc1OC (centres undefined),17.7%,7.7%,25.5%,-3.9%,-3.4,-4.1
Cc1ncc(CN2CCCC(C(=O)c3ccc(C(C)(C)C)cc3)C2)s1 (centres undefined),x,11.2µM*,u,x,9.9*,43.6
O=c1c2c3c(sc2nc2n1CCCCC2)CCCC3,19.0%,-16.2%,37.4%,0.4%,30.8*,96.7*
CC(=O)Nc1ccc(OCC(O)Cn2c(C)nc3ccccc32)cc1 (centres undefined),-26.1%[46.1 µM],-13.1%,-24.4%,-8.4%,9.1,-12.7
COc1cccc(NC2=NCCCCC2)c1,-15.0%[46.1 µM],-0.7%,0.0%,-2.4%,-2.2,-4.6
O=c1c2ccccc2nc(SCc2nc3ccccc3s2)n1CCCO,u,u,-33.6%,u,46.4*,137.4*
